Compounds without any hit were thinned out: in the full panel of roughly 83,000, 20% have a hit.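 Values shown are percent growth following 48 h exposure of cells in 96-well plates to a single concentration of compound; below 10 was considered active.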 A number with no mark means an inactive call. Calls of active or inactive are those of the source.
What follows are compounds tested on HL-60(TB) leukemia (assay: NCI-60 one-dose screen, 48 h (100 = growth as untreated, 0 = no growth, -100 = all killed)). Conditions: 10 µM unless noted.
For `COc1cc(C=O)ccc1OC1OC(COC(C)=O)C(OC(C)=O)C(OC(C)=O)C1OC(C)=O` (stereo not given), the growth was 106%.
In the case of `COc1cc(/C(C#N)=C/c2nc3c(N4CCOCC4)nc(Cl)nc3n2C)cc(OC)c1OC`, the growth is reported as -29% (active).
For `Cc1ccc(-c2csc(N(C(=O)N3CCN(c4cc5c(cc4F)c(=O)c(C(=O)O)cn5C4CC4)CC3)c3ccccc3)n2)cc1`, the growth was 1.91% (active).
`Cc1cc(C)nc(SC2=C(Nc3ccc(O)cc3)C(=O)N(Cc3ccccc3)C2=O)n1` showed a growth of 60.6% [40 µM].
`COc1ccc(-c2cc(-c3ccc(Nc4nc(Nc5ccccc5)nc(Nc5ccc(Cl)cc5)n4)cc3)nc(N)n2)cc1` was tested, and the growth was 101%.
`CCOC(=O)c1c(Cl)c2c(n1Cc1ccc(OC)cc1)-c1oncc1CCC2` was tested, and the growth was 78.9%.
In the case of `COc1cc2nc(-c3ccc(C(F)(F)F)cc3)cc(OCCN3CCCCC3)c2cc1OC`, the growth is reported as 58.6%.
`C=C1C(=O)O[C@H]2[C@H]1CC/C(COC(=O)/C=C/c1c[nH]c3ccccc13)=C\CC[C@@]1(C)O[C@@H]21` was tested, and the growth was -18.7% (active).
`Cc1sc2nc(NCCc3cccs3)[nH]c(=O)c2c1C` was tested, and the growth was 102%.
Work on `S=c1[nH]nc(Cn2c3ccccc3c3ccncc32)o1` yielded a growth of 87.6%.
`CC(=O)Nc1c(C)cc(C)cc1C` showed a growth of 99.8%.
`COc1ccc(-c2cnoc2-c2cc(OC)c3c(c2)OCCO3)cc1` was tested, and the growth was -27.4% (active).
For `C=C1C(=O)O[C@H]2[C@H]1CC/C(COC(=O)NCC(=O)Nc1ccc(OC)c(C(N)=O)c1O)=C\CC[C@@]1(C)O[C@@H]21`, the growth was -7.13% (active).
`COc1ccc(NNS(=O)(=O)O)cc1` was tested, and the growth was 103%.
`O=C1/C(=C/c2ccc(C(F)(F)F)cc2)COc2ccc(O)c(O)c21` was tested, and the growth was -26.1% (active).
Compound `CC(=O)Nc1ccc(C(=O)/C=C/c2ccccc2)cc1` has a growth of 53.9%.
`O=C(CO[N+](=O)[O-])Nc1ccc(C(=O)/C=C/c2ccc3c(c2)OCO3)cc1` was tested, and the growth was 73.7%.
With `O=C1/C=C/[C@@H](O)[C@@H]2C[C@@H](O)C[C@H]2/C=C/CCC[C@H](CCc2ccccc2)O1` the growth was 3.95% (active).
In the case of `C=C1C(=O)O[C@H]2[C@H]1CC/C(COC(=O)N[C@H](Cc1c[nH]c3ccccc13)C(=O)OC)=C\CC[C@@]1(C)O[C@@H]21`, the growth is reported as -58% (active).
With `CC(=O)Nc1nc(C)c(C(=O)N/N=C/N2CCCCC2)s1` the growth was 131%.
In the case of `COC(=O)C(O)c1ccccc1` (stereo not given), the growth is reported as 109%.
For `CCNCCNc1cc(-c2ccc(C(F)(F)F)cc2)c(C#N)c2nc3cc(Cl)c(Cl)cc3n12`, the growth was -56.9% (active).
`COc1ccc(Cl)cc1NC(N)=S` was tested, and the growth was 101%.
With `Cn1c(COC(=O)N2CCCCC2)nc2c(N3CCOCC3)nc(-c3ccccc3)nc21` the growth was -28% (active).
For `O=C1c2ccccc2C2(c3ccc(O)cc3)c3ccccc3Oc3cccc1c32` (stereo not given), the growth was 1.45% (active).
With `Cc1ccc(S(=O)(=O)Nc2cccc3[nH]c(C(F)(F)F)nc23)cc1` the growth was 0.648% (active).
`COc1ccc(Nc2ncnc3c2sc2nc(C)cc(C)c23)cc1` was tested, and the growth was 97.9%.
With `CC(=O)N1CCN(c2ccc(OCC3CO[C@](Cn4ccnc4)(c4ccc(Cl)cc4Cl)O3)cc2)CC1` (stereo not given in full) the growth was 56.5%.
With `CCCC(=O)CC(=O)c1ccccc1` the growth was 112%.
`COc1ccc2c(c1)C(CC(=O)NN)CCC2` (stereo not given) showed a growth of 113%.
`CC(=O)N[C@H](C(=O)N[C@@H](CCCNC(=N)N)C(=O)N[C@@H](CCCCN)C(=O)N[C@@H](CCCNC(=N)N)C(=O)NC(C(=O)N[C@@H](CC(C)C)C(=O)N[C@@H](CCCNC(=N)N)C(=O)N[C@@]1(C)CCC/C=C\CCC[C@@](C)(C(=O)N[C@@H](CCCNC(=N)N)C(=O)N[C@@H](CCC(=O)O)C(=O)N[C@@H](CC(C)C)C(=O)N[C@H](C(=O)N[C@@H](CCC(=O)O)C(N)=O)C(C)C)NC(=O)[C@H](CCC(N)=O)NC(=O)[C@H](CC(C)C)NC(=O)[C@H](CC(C)C)NC1=O)[C@@H](C)O)C(C)C` (stereo not given in full) was tested, and the growth was -41% (active).
For `CN(C)CC(C)(CN(C)C)C(=O)/C=C/c1c(Cl)cccc1Cl`, the growth was -5.28% (active).
`COc1cc(/C=C/C(=O)N2CCC=CC2=O)cc(OC)c1OC` was tested, and the growth was -13.1% (active).
In the case of `Oc1[nH]c2ccccc2c1/C=c1/cc2c(c(-c3ccc(F)cc3)n1)=Nc1ccccc1-2`, the growth is reported as -39.1% (active).
`CSc1cnc2ccccc2n1` was tested, and the growth was 90.3%.
With `c1ccc(-c2cccc(-c3ccccn3)n2)nc1` the growth was -16.9% (active).
In the case of `CCN(CC)CCCC(C)Nc1cc(-c2ccc(C(F)(F)F)cc2)c(C#N)c2nc3ccccc3n12` (stereo not given), the growth is reported as -59.8% (active).
Work on `COC(=O)/C=C1\S/C(=N\NC(=O)c2cc3ccc2/C=C\c2ccc(cc2)/C=C\3)N(c2ccccc2)C1=O` yielded a growth of 16.4%.
`COc1ccc2nc3c(cc2c1)C(=O)CC(c1ccccc1)C3` (stereo not given) was tested, and the growth was -1.74% (active).
In the case of `O=C1c2cccc(NCCN=Cc3cc([N+](=O)[O-])ccc3O)c2C(=O)c2c(NCCN=Cc3cc([N+](=O)[O-])ccc3O)cccc21`, the growth is reported as 70.8%.

Source: PubChem BioAssay (NCI)
